# Experimental data reported in PubChem BioAssay AID1508600 (Functional Genomics Laboratory (NCATS/FGL), 2020).
# Screen size: about 53,000 sequences; about 3,700 (7%) were called active.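 Rule for the calls: active = gene knockdowns whose robust z-score for IL-1 alpha signal is at least 2 or at most -2, so actives lie on both sides; inactive = the rest.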 This excerpt belongs to a sample that is enriched for actives.
# Assay: Components of the Cytosolic LPS Sensing Pathway: Gene Identification via Genome-wide siRNA Screen;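 note: robust z of the log signal after scaling to non-targeting control siRNA wells of the plate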
# Details: RAW264.7 macrophages, IL-1a HTRF, actives lie on both sides, screened at 100 nM (by protocol), cells primed 5 h with Pam3CSK4 first
# Method in brief: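 Three distinct siRNAs per gene were tested singly at 100 nM in RAW264.7 macrophages. Following Pam3CSK4 priming and 24 hour LipidA transfection, IL-1a secretion was read by HTRF.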
row,Sequence,z-score
1,GGUCAAAGUCUAGGAGUUUTT against Spp1,2.56 (active)
2,GGAAGCUGUCUUCAAGUCCTT against Phf7,-1.3 (inactive)
3,GUUACACAGGAGUGUGUAATT against Rnase2a,0.573 (inactive)
4,GCCUUCUGAUUCAUUUUCUTT against Naa38,0.525 (inactive)
5,GGAGAAAAGUACCAAGAUGTT against Ifi27l2b,-1.15 (inactive)
6,GCCUUACAAUUUGUUCUACTT against Dsc1,1 (inactive)
7,GGCUGAAGAACUCCUACAATT against Dennd1c,2.17 (active)
8,GGUCUGCUCAAUGCUAUCATT against Olfr918,-1.47 (inactive)
9,UUCUAAUUGUCACUUGGUGTT against Olfr1474,-0.133 (inactive)
10,CCUAUAACAUCCACCUUCATT against Yipf3,-0.508 (inactive)
11,GCUAGGUGUUUGAAGCCUCTT against Mixl1,-0.834 (inactive)
12,GUGUUUCCUUGUUAAGAUUTT against Bloc1s4,-0.841 (inactive)
13,GCAUUUCGACGCGGCUUUUTT against Snapc1,0.617 (inactive)
14,GGAGGAUUGUCCACAUGGATT against Ccl27a,4.32 (active)
15,GGACUGCCUUAAUUAAAGUTT against Coa6,1.7 (inactive)
16,GCUUUACGAUACUCCAUAUTT against Shd,-0.506 (inactive)
17,GCGUAACGCAGCAGCUAAGTT against Tarbp2,-3.01 (active)
18,CCGUGACAGUCAUGUUGAUTT against Amt,0.235 (inactive)
19,GGACUUUGUAACUAAUACCTT against Slco2b1,0.914 (inactive)
20,GGAAUCCUUUUCUUUCUAATT against Slc13a1,0.0492 (inactive)
21,GGGUGGUUAGAACAGCCACTT against Prss16,-1.21 (inactive)
22,GGAUGACAAGGUUAAGCUATT against Golm2,-0.0855 (inactive)
23,GGCUUUAAUGUGUCAGUACTT against Slc25a5,-0.228 (inactive)

row,Sequence,z-score
1,GGCUCUAACAGCUACAUGUTT against Hspb7,-2.21 (active)
2,GCGCAGGUUCAAUGUGGAUTT against Prodh,1.72 (inactive)
3,GGAAAGCAAGUCGUAAGCCTT against Mrps10,-0.755 (inactive)
4,GCAGCAUGAAUCACACCUUTT against Dtd2,-1.29 (inactive)
5,GGUCAUCAAUGCCACAGCUTT against Lpo,-2.24 (active)
6,GGACCAAGAACCAGCAAUGTT against Defb6,-0.69 (inactive)
7,CGAGGUGCUAAUCUGGCCUTT against Dctpp1,0.241 (inactive)
8,GCUUUUUUAUGCAUUCCAATT against Rock1,0.575 (inactive)
9,GGACCAGUUAUCCUCACUGTT against Eapp,-0.514 (inactive)
10,GGAUUUCACUUGAGAAUGATT against Grem1,-0.905 (inactive)
11,GGAAGAUACUAAUAGAGUATT against Enpep,-0.00304 (inactive)
12,CCUGUACCCGAACAUACCATT against Fabp12,-1.06 (inactive)
13,GUUUCUUCCAAACUCCAUCTT against Olfr487,0.622 (inactive)
14,CGAAAGCUAAACUAAAAGATT against Stimate,0.539 (inactive)
15,GCAAACAUGUCAAGUCCGATT against Actl6b,1.07 (inactive)
16,GGGAACAGCAUGAAGGAAGTT against Krt78,0.688 (inactive)
17,GCUCAUUGCACUUGCCAAGTT against Tcea2,-0.0377 (inactive)
18,CAAUAACACUGGUGCCGACTT against Adam34l,1.73 (inactive)
19,GGAGAAGAUCACAAGAGGGTT against Slc35b1,-0.736 (inactive)
20,CCCUGUUAUUAUCUUGAUUTT against Arv1,-1.16 (inactive)
21,GCUGGUAACAGAAUUUCUUTT against Aox2,0.515 (inactive)
22,CGAGUAUUUUGAAAUCCUGTT against Cdcp3,0.406 (inactive)
23,GGAGGAUGAGGAUUUUGAUTT against Spsb3,2.16 (active)

row,Sequence,z-score
1,GCCGGACAACUCUAAUCAGTT against Herpud1,3.22 (active)
2,GGCGCAACGAAUAAAAAUATT against D630023F18Rik,-0.581 (inactive)
3,GGCAUCUGAGUGAUAUAAATT against Dcps,0.109 (inactive)
4,CGCAUUACAUUAGCCAAAATT against Ttc28,1.21 (inactive)
5,GUUCAAGAGGGAGCUGGAATT against Pomc,0.842 (inactive)
6,GCACUUUAAUCUGGCUACCTT against Dnmt3b,-0.78 (inactive)
7,GCACUUUGGCAUAUUUUCATT against Slc6a15,-0.391 (inactive)
8,GAGACUAAUAUAGUGAAUGTT against Foxj1,-0.314 (inactive)
9,CCAAGCGAAUGUCAAAAUATT against Fam163a,0.66 (inactive)
10,CCAAGUCUUUGCCUACGUGTT against Dsn1,2.39 (active)
11,GGCCAUUAUUCGUGAGUUGTT against Armc10,2.11 (active)
12,GGAGGUUUUCAUGGUUAUCTT against Nrgn,0.0293 (inactive)
13,CGAAGUGAAGAUUUACAGCTT against Nol10,-0.106 (inactive)
14,CGGAUUAUUGGUUAGAAAUTT against C230013L11Rik,1.26 (inactive)
15,GGUUAUGUGUUCCAUAGAUTT against Pcdhb13,0.248 (inactive)
16,GCUACUUUGACAUGCACACTT against Caly,2.1 (active)
17,GGUCUCUUCAUGAUGGAUGTT against Akt1s1,0.731 (inactive)
18,GGCCAGUGGGAAGUGAAGATT against Sec13,0.124 (inactive)
19,GCAUAAUAGCGCAAGCUACTT against Ifi47,0.0047 (inactive)
20,GCAUUGGCAGACCCGAGUUTT against Pir,0.238 (inactive)
21,CCGUUUACCAACCAAGAAUTT against Tnfrsf17,0.0608 (inactive)
22,GGUAGAUGAUGAAAAACAATT against Erich3,-2.02 (active)
23,CCACCCUCUUCAUAACAGUTT against Med27,-0.82 (inactive)
